# Source: PubChem BioAssay AID1851 (National Center for Advancing Translational Sciences (NCATS), 2009)
# The whole screen tested about 16,000 compounds, of which about 2,600 (16%) were called active. Not shown: some 20% with an inconclusive outcome. Only a sample is shown. Unmarked numbers belong to inactive results. Calls come from the whole dose curve; as a rule, active = well fitted curve in the direction sought with a large enough effect; inconclusive = small, poorly fitted or top-dose-only effect, or effect the other way; inactive = no such curve, though single readings can be large or run the other way.
# Biological target: Cytochrome P450 2D6 (Homo sapiens) (UniProt P10635)
# Test: Cytochrome panel assay with activity outcomes
# Settings: recombinant CYP, pro-luciferin dealkylation, luminescence, p450-cyp2d6; series mostly up to 57.1 µM
# % is set by controls: 0 for no effect and ±100 for the full control effect.
# Sequence of Cytochrome P450 2D6 (Homo sapiens) (P10635 whole entry, looked up): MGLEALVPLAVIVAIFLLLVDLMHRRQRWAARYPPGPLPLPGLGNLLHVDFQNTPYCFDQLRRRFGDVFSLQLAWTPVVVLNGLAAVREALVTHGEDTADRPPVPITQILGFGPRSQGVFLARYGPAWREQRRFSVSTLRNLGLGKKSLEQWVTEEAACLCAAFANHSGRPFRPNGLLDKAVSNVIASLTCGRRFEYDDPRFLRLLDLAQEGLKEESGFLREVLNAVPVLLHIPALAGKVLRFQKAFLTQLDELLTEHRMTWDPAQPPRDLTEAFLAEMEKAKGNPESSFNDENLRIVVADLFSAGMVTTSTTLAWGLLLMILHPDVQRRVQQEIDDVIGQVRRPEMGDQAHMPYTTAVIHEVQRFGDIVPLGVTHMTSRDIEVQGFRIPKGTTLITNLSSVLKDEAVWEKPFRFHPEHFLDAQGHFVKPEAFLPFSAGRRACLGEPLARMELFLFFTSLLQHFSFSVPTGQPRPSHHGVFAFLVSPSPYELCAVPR
Compound,AC50,"activity, negative = inhibition"
Cc1sc(=NC(=O)c2ccco2)n(C)c1-c1ccc(F)cc1,inactive,–
C#CCCCO/N=C1/C[C@@H](O)[C@@H](O)[C@@H]2[C@@H]3C(=O)N(CCC(=O)OCC)C(=O)[C@H]3CC[C@H]12,–,5.95% [at 11.4 µM]
O=C(Nc1c2c(nn1-c1ccc(F)cc1)CS(=O)(=O)C2)C12CC3CC(CC(C3)C1)C2,inactive,–
Cc1cc(C)n(-c2nc(NC(C)C)nc(NC(C)C)n2)n1,inactive,–
CO[C@@H]1/C=C\O[C@]2(C)Oc3c(C)c(O)c4c(O)c(cc(O)c4c3C2=O)NC(=O)/C(C)=C\C=C/[C@H](C)[C@@H](O)[C@H](C)[C@H](O)[C@H](C)[C@H](OC(C)=O)[C@@H]1C,–,11.7% [at 11.4 µM]
CCCCCCCCCCn1c2c(c(=N)c3c1CCC3)CCC2,3.55 µM (active),–
O=C(c1ccccc1)N1CCSC1=S,inactive,–
CCN(CC)CC#CCC(C)(c1ccccc1)c1ccccc1,0.891 µM (active),–
C/C(CC/C(C)=N/O)=N/O,–,8.85% [at 11.4 µM]
CCOc1cc(C)c(S(=O)(=O)Nc2ccc3cn[nH]c3c2)cc1C,0.631 µM (active),–
N#Cc1cccc(-c2nccc(NCc3cccs3)n2)c1,20 µM (active),–
Cc1ccc(N2CCN(CCC(=O)O)CC2)cc1,–,-9.16% [at 11.4 µM]
CC(C)CCn1nnnc1C(c1ccc(F)cc1)N1CCN(C(=O)c2ccco2)CC1 (stereo not given),14.1 µM (active),–
COc1ccc(NC(=O)C23CC4CC(C2)CC(n2cnc(Br)n2)(C4)C3)c(C)c1,inactive,–
O=C(O)CC[C@@H](C(=O)O)N1C(=O)c2ccccc2C1=O,inactive,–
COc1ccc(-n2c(=O)c(-c3cccs3)nc3cnc(N4CCOCC4)nc32)cc1,inactive,–
O=Nc1c(-c2c(O)[nH]c3ccccc23)[nH]c2ccccc12,inactive,–
Cc1cc2ccccc2n1CCNC(=O)c1ccccc1,2.51 µM (active),–
C=CC[C@@H]1C=C[C@@H](O/N=C\C[C@@H]2C=C[C@H](OC(C)=O)[C@H](COC(C)=O)O2)[C@@H](CO)O1,–,-12% [at 11.4 µM]
O=C(/C=C/c1cccc(Cl)c1)Nc1ccncc1,7.94 µM (active),–
COc1cccc(Nc2ncc3nc(C)c(=O)n(-c4ccccc4)c3n2)c1,inactive,–
CC(C)(C)NC(=O)C(=O)NNC(=O)c1ccccc1,inactive,–
CCn1c2ccccc2c2cnc(N=CN(C)C)c(C#N)c21,1.41 µM (active),–

Compound,AC50,"activity, negative = inhibition"
O=C(O)CCNc1ccccc1C(=O)O,–,3.09% [at 11.4 µM]
CCCCCSc1nnc(C)c(=O)[nH]1,inactive,–
CCCC[C@H](CC)CN1CN(C[C@@H](CC)CCCC)CC(C)(N)C1,1.26 µM (active),–
Cc1ccc(NCCC(=O)c2ccc(Cl)cc2)cc1,inactive,–
O=C(O)/C=C/C(=O)Nc1ccccc1-c1ccccc1,inactive,–
CCOC(=O)N/N=C1/C[C@@H](O)[C@@H](O)[C@@H]2[C@@H]3C(=O)N(Cc4ccc5c(c4)OCO5)C(=O)[C@H]3CC[C@@H]12,–,6.47% [at 11.4 µM]
COC(=O)CSC(C(=O)Nc1ccc(C)c(C)c1)c1ccccc1 (stereo not given),inactive,–
Cc1cc(NC(=S)Nc2ccccc2)ccc1Br,2 µM (active),–
COc1ccc2[nH]cc(CCNc3ncnc4ccc(-c5c(C)noc5C)cc34)c2c1,6.31 µM (active),–
CC1(C)N=C(N)N=C(N)N1c1cccc(CSc2ccccc2)c1,0.251 µM (active),–
N/C(=N\OC(=O)Cc1ccc(-c2ccccc2)cc1)c1cccc([N+](=O)[O-])c1,inactive,–
CCN1CNC(=S)N(c2cc(C)ccc2C)C1,inactive,–
O=C(O)c1cccc(N2CCCC2=O)c1,0.251 µM (active),–
Cc1cc(C(=O)O)c(=O)[nH]c1C,inactive,–
CC(=O)Nc1ccc(NC(=O)C/C(C)=N/NC(=O)C(=O)N2CCCC2)cc1,inactive,–
COC(=O)[C@@]1(Cc2ccc(OC)cc2)[C@H]2c3cc(C(=O)N4CCCC4)n(Cc4ccc(Cl)c(C(F)(F)F)c4)c3C[C@H]2CN1C(=O)c1ccccc1,inactive,–
COc1ccc(/C=C\C(=O)Nc2ccccc2C(=O)O)cc1OC,inactive,–
CC1(C)CCC=[N+]1[O-],inactive,–
Cc1nc2cc(NC(=O)CSc3nc4c(C)cccc4cc3C#N)ccc2s1,inactive,–
CSc1ccccc1NC(=O)CSCc1ccc(C)cc1,14.1 µM (active),–
COc1ccc(CC(=O)Nc2ccc(-c3noc(-c4cccc(OC)c4)n3)cc2)cc1,inactive,–
C#CCCCO/N=C1/C[C@@H](O)[C@@H](O)[C@@H]2[C@@H]3C(=O)N(C4CCCCC4)C(=O)[C@H]3CC[C@H]12,–,18.1% [at 11.4 µM]
Cc1cccc(Nc2ccncc2S(=O)(=O)NC(=O)NC(C)C)c1,inactive,–

Compound,AC50,"activity, negative = inhibition"
O=S(=O)(c1ccccc1)N1CCC2(CCCN(c3cccc(-c4ccccc4)c3)C2)CC1,inactive,–
COc1ccc(NC(=O)c2ccc(-c3ccc(-c4noc(C)n4)cc3C)cc2)cc1OCCN(C)C,12.6 µM (active),–
COc1ccccc1NC(=O)CCN1C(=O)C2CC=C(Cl)CC2C1=O (stereo not given),inactive,–
C#C[C@@]1(OC(C)=O)CC[C@@H]2[C@@H]3CCC4=C[C@@H](OC(C)=O)CC[C@H]4[C@H]3CC[C@]21C,inactive,–
CC(Cc1ccccc1)NC(=O)CSc1nc2nc3c(cc2c(=O)n1-c1ccccc1)COC(C)(C)C3 (stereo not given),inactive,–
C=C(C)C1CC=C(C)/C(=N/NC(=O)c2ccc(NC(=O)c3cccc(C)c3)cc2)C1 (stereo not given),inactive,–
COC(=O)c1c(-c2cc(OC)c(OC)c(OC)c2)c2ccc(OCc3ccccn3)cc2c(=O)n1-c1ccc(N)cc1,inactive,–
COc1cc(CNCc2cccs2)cc(Br)c1OC,0.0562 µM (active),–
O=C(c1ccncc1)N1CCC[C@@]2(CCN(c3ccccn3)C2)C1,inactive,–
NCCCC(=O)O,inactive,–
C(/C=C\c1ccccc1)=Nc1ccc2c(c1)Cc1ccccc1-2,–,-10.4% [at 11.4 µM]
Cc1ccc(C)c(C(=O)CN2C3=NCCCN3c3ccccc32)c1,0.01 µM (active),–
O=C1C=C[C@@H](O)[C@H]2[C@@H]3C(=O)N(c4cccc(Oc5ccccc5)c4)C(=O)[C@@H]3CC[C@H]12,–,-0.0224% [at 11.4 µM]
CC(C)CC(=O)N1CCN(Cc2cccc(F)c2)CC1,8.91 µM (active),–
O=[N+]([O-])c1cccnc1N1CCCCC1,inactive,–
COc1ccccc1-c1cc(N(C)Cc2ccco2)ncn1,12.6 µM (active),–
CCCCCN(CCCCC)C(=O)[C@H](CCC(=O)O)NC(=O)c1ccc(Cl)c(Cl)c1,inactive,–
NCCSSCCN,inactive,–
COc1ccc(/C=N/NC(=O)c2cc(-c3ccc(C)cc3C)nc3ccccc23)cc1COC(C)=O,inactive,–
CO[C@@H]1COC(=O)[C@@H](CCSC)NC(=O)C/C=C\[C@@H](C)COC(=O)[C@H](C)NC(=O)C/C=C\[C@H]1C,–,6.23% [at 11.4 µM]
O=C(Cc1ccccc1)NC(=S)Nc1cc(C(F)(F)F)ccc1Cl,inactive,–
C[C@@H]1CCCC(CC(=O)O)(CC(=O)O)C1,–,0.077% [at 11.4 µM]
Cc1ccc(NC(=S)NCCN2CCOCC2)cc1C,inactive,–

Compound,AC50,"activity, negative = inhibition"
COc1ccc(NC(=O)c2ccc3c(=O)n(Cc4ccco4)c(=S)[nH]c3c2)c(OC)c1,inactive,–
COc1ncc2nc(C)c(=O)n(C3CC3)c2n1,inactive,–
O=C(Nc1ccc(Cl)cc1)OCc1cc(-c2ccccc2Cl)on1,inactive,–
CCCNC(=O)NS(=O)(=O)c1ccc(Cl)cc1,inactive,–
C#CCCCO/N=C1/C[C@@H](O)[C@@H](O)[C@@H]2[C@@H]3C(=O)N([C@@H](C)c4ccccc4)C(=O)[C@H]3CC[C@H]12,–,12% [at 11.4 µM]
C[N+]1(C)CCc2cc3c(cc2[C@@H]1[C@@H]1C(=O)Oc2c1ccc1c2OCO1)OCO3,12.6 µM (active),–
CC(C)(C)c1ccc(S(=O)(=O)/C=C\C#N)cc1,inactive,–
CCn1c(=O)[nH]c2ccccc2c1=O,inactive,–
CCN1C(=O)[C@H]2[C@H]3[C@H](O)[C@H](O)C/C(=N/O[C@@H]4O[C@H](COC(C)=O)[C@@H](OC(C)=O)[C@H](OC(C)=O)[C@H]4OC(C)=O)[C@@H]3CC[C@@H]2C1=O,3.98 µM (active),–
CC(=O)Nc1cc(C(F)(F)F)ccc1Oc1cccc(Br)c1,10 µM (active),–
C[C@H](O)[C@H](O)[C@@H]1CNc2nc(N)[nH]c(=O)c2N1,inactive,–
CCCCOC(=O)Nc1nc2ccccc2s1,inactive,–
COc1cc(C(=O)Nc2ccc3c(c2)OCCO3)c(-n2cnnn2)cc1OC,inactive,–
CCOC(=O)c1cc2c(C)n(-c3ccc(C)cc3)c(C)c2ccc1=O,inactive,–
CCc1ccccc1NC(=O)c1nnn(CC(=O)Nc2cccc(C)c2C)c1N,inactive,–
NC(N)=NC[C@@H]1CCCCCCN1,–,5.74% [at 11.4 µM]
Cc1ccccc1Oc1ccc(-c2nc(N)nc(N)n2)cc1,inactive,–
N[C@H](CCC(=O)N[C@H](CSN=O)C(=O)NCC(=O)O)C(=O)O,inactive,–
C1CCN(CC[C@@H]2CCCCN2)CC1,–,-9.75% [at 11.4 µM]
O=C(O)C[C@H](Cc1ccccc1Cl)C(=O)O,–,-0.233% [at 11.4 µM]
CC(C)(C)C(=O)[C@H]([C@@H](c1ccccc1)N1CCOCC1)N1CCOCC1,–,6.76% [at 11.4 µM]
